In the library only some 3.4% were active in any assay of this set; here they are far more common.
p53ts 39C kill = qHTS Screen for Compounds that Selectively Target Cancer Cells with p53 Mutations: Cytotoxicity of p53ts Cells at the Nonpermissive Temperature; H1299-p53A138V viability at 39C, ATP luminescence, 24 h; Potency, µM (doses to about 46.1 µM), for the others: at the highest dose activity change, negative = cell killing, usual class: cytotoxic; 130,000 compounds, 1.5% hits; AID 902, 2007; further: on the % scale 0 is the no-effect control and ±100 the full control effect; nearly all actives have a fitted effect of over 55% in size
Tau filament bind = qHTS Assay for Tau Filament Binding. Microtubule-associated protein tau (Homo sapiens), P10636. recombinant tau filaments, thioflavin S fluorescence, 15 h; filaments grown with octadecylsulfate alongside compound. Potency, µM (highest dose often 57.1 µM), inactives show at the highest dose activity change, negative = inhibition. 71,000 compounds, 2% hits. AID 596, 2007;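 further: on the % scale 0 is the no-effect control and ±100 the full control effect; actives lower thioflavin S fluorescence by blocking filaments or displacing dye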
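Quantitative HTS: thioflavine S signal from ODS-induced tau filaments, excited at 450 nm, emission 510 nm. Conditions: 1 uM tau, 30 uM ODS, 15 h at 37 C, pH 7.4.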
FLuc inh = qHTS Assay for Inhibitors of Firefly Luciferase | purified firefly luciferase, luminescence, 8 min | Potency, µM (doses to about 57.1 µM), inactives show top-dose activity change, negative = inhibition, actives largely listed as inhibitors | 72,000 compounds, 2.2% hits | AID 411, 2009; further: on the % scale 0 is the no-effect control and ±100 the full control effect; nearly all actives have a fitted effect of over 40% in size
Target sequence (P08659 whole entry, looked up): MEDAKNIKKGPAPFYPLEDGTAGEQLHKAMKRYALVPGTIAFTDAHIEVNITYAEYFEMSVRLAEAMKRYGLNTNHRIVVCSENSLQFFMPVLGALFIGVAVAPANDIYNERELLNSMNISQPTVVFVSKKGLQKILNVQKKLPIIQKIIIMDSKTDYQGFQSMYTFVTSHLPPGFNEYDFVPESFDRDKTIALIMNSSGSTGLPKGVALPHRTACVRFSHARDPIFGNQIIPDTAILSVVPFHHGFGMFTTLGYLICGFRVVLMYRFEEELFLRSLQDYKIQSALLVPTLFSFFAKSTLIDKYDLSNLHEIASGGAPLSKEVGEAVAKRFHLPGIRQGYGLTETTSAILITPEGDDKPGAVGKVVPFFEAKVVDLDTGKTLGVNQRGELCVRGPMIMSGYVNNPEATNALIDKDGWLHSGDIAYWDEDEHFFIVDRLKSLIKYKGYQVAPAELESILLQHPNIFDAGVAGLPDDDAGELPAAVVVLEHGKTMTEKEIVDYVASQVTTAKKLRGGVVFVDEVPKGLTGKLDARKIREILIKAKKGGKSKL
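Luminescence read-out after 8 min at room temperature; enzyme reaction used luciferin plus 10 uM ATP (linear range) in imidazole buffer pH 7.2 with KCl, MgCl2, Tween 20 and BSA. Each sample was run as a titration.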
Peg3 imprint = qHTS Assay for Compounds that Induce Erasure of Genomic Imprints. mouse ES Peg3-LacZ reporter, beta-gal luminescence, 40 h. Potency, µM (series often up to 60.7 µM), inactives show at the highest dose activity change, positive = activation, hits mostly activators. 110,000 compounds, 0.02% hits. AID 1948, 2009
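Gelatin-coated wells received 300 freshly trypsinized female ES cells with a Peg3LacZ-Neo reporter on the maternal allele, then incubated 40 hours at 37C. BetaGlo was added for 5 minutes at room temperature before a single luminescence read.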
p53ts 32C kill = qHTS Screen for Compounds that Selectively Target Cancer Cells with p53 Mutations: Cytotoxicity of p53ts Cells at the Permissive Temperature. H1299-p53A138V at 32C, ATP luminescence viability, 24 h. AID 924, 2007. Potency, µM (doses to about 46.1 µM), without a hit: top-dose activity change, negative = cytotoxicity, most hits filed as cytotoxic. 130,000 compounds, 0.93% hits;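 further: 0% = DMSO and -100% = full killing by reference compound; nearly all actives have a fitted effect of over 55% in size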
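Viability by ATPlite luminescence after 24 h compound treatment (up to 46 uM) at the permissive 32C. Cells are H1299 carrying p53 A138V. Scale runs from DMSO basal to 100 uM tamoxifen as full kill; AC50 from Hill fits.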
* marks the source's active call; other numbers are inactive results; ! = not confirmed by another sample; [ ] = another dose, or the depositor's remark. The call rests on the fitted dose curve; in most records, active means well fitted curve in the direction sought with a large enough effect; inconclusive means small, poorly fitted or top-dose-only effect, or another doubt; inactive means no such curve, though single readings can be large; an effect the other way counts as inactive or inconclusive. Potency means the concentration at half of the fitted maximal effect.

Results for Cc1ccc(C(=O)COC(=O)c2cccs2)cc1 ?
p53ts 39C kill: -23%; p53ts 32C kill: 20µM*

How did O=C(Nc1ccc(N2CCCC2)c(Cl)c1)c1ccc(Br)o1 do in these assays?
p53ts 39C kill: -17%; Tau filament bind: 4µM*; FLuc inh: inconclusive; Peg3 imprint: -42%; p53ts 32C kill: -21%

How did O=C(CN1CC(c2ccccc2)CC1=O)Nc1ccc2c(c1)OCO2 (configuration not stated) do in these assays?
p53ts 39C kill: -3%; Tau filament bind: 25µM*; FLuc inh: -4%; Peg3 imprint: 12%; p53ts 32C kill: 7%

What do the screens show for `CCC(C)[C@@H](C(=O)Nc1ccc2c(c1)OCO2)N1Cc2ccccc2C1=O` (some centres not stated)?
p53ts 39C kill: 2%; Tau filament bind: 25µM*; FLuc inh: -4%; Peg3 imprint: -12%; p53ts 32C kill: -1%

Results for COC(=O)c1cc2oc3ccccc3c2n1CC(=O)Nc1ccc(Cl)cc1F ?
p53ts 39C kill: 10µM*; Peg3 imprint: 6%[10.9 µM]; p53ts 32C kill: -2%

What do the screens show for `CCOc1ccc2nc(N3CCCC(C(=O)NCCc4ccc(C)cc4)C3)sc2c1` (configuration not stated)?
p53ts 39C kill: -18%; Peg3 imprint: -4%[10.9 µM]; p53ts 32C kill: 2%

Results for CCc1ccccc1N1CC(c2nc3ccccc3n2CCCOc2ccc(Cl)cc2)CC1=O (configuration not stated) ?
p53ts 39C kill: 20µM*; Peg3 imprint: -13%[10.9 µM]; p53ts 32C kill: inconclusive

How did CC(NC(=O)c1cc2ccccn2n1)c1ccccc1 (configuration not stated) do in these assays?
p53ts 39C kill: -19%; Peg3 imprint: -14%[10.9 µM]; p53ts 32C kill: -3%

What do the screens show for `Cc1nn2c(=O)cc(COC(=O)c3cccc(NC(=O)c4cccs4)c3)nc2s1`?
p53ts 39C kill: -9%; Peg3 imprint: -8%[10.9 µM]; p53ts 32C kill: 1%

How did CCCCNC(=O)c1cc(-c2ccc(OC)cc2)nc2n[nH]c(-c3cccc([N+](=O)[O-])c3)c12 do in these assays?
p53ts 39C kill: -24%; Peg3 imprint: -8%[10.9 µM]; p53ts 32C kill: -2%

What do the screens show for `CN1CCN(CCCN2c3ccccc3Sc3ccccc32)CC1`?
Peg3 imprint: -9%

How did CCn1c2ccccc2c2cc(CN3CCN(Cc4ccc(Br)cc4)CC3)ccc21 do in these assays?
p53ts 39C kill: inconclusive; Peg3 imprint: -17%[10.9 µM]; p53ts 32C kill: -2%

Results for Nc1ncnc2c1ncn2[C@@H]1O[C@@H](COP(=O)(O)OP(=O)(O)OP(=O)(O)OP(=O)(O)OC[C@@H]2O[C@@H](n3cnc4c(N)ncnc43)[C@@H](O)[C@H]2O)[C@H](O)[C@@H]1O ?
p53ts 39C kill: 49%; Tau filament bind: -3%; FLuc inh: 2%; p53ts 32C kill: 42%

How did COc1ccc(CNC(=O)Cn2c(=O)nc(-c3ccccc3)c3cc(Cl)ccc32)cc1OC do in these assays?
p53ts 39C kill: -4%; Peg3 imprint: 16%[10.9 µM]; p53ts 32C kill: -15%

Results for Cc1cc(C(=O)Nc2ccc3c(c2)OCO3)cs1 ?
p53ts 39C kill: 10µM*; Tau filament bind: -24%; FLuc inh: 16µM*; Peg3 imprint: -71%; p53ts 32C kill: 13µM*

How did O=C1OC2(c3cc(Br)c(O)c(Br)c3Oc3c2cc(Br)c(O)c3Br)c2c(Cl)c(Cl)c(Cl)c(Cl)c21 do in these assays?
p53ts 39C kill: 3%; Tau filament bind: 0.13µM*; Peg3 imprint: -1%; p53ts 32C kill: -4%[1.84 µM]

Results for CC(C)c1ccc2oc(-c3ccc(NC(=O)c4ncn[nH]4)cc3)nc2c1 ?
p53ts 39C kill: -9%; Tau filament bind: 347%; FLuc inh: 10µM*; Peg3 imprint: -23%; p53ts 32C kill: -12%

How did C=CCOc1c(CNc2nccs2)cccc1OCC do in these assays?
p53ts 39C kill: inconclusive; Tau filament bind: 0%; FLuc inh: 13µM*; Peg3 imprint: -21%; p53ts 32C kill: inconclusive

Results for NC(=O)c1sc2nc3c(c(-c4cccs4)c2c1N)CCCC3 ?
p53ts 39C kill: 6%; Tau filament bind: -14%; FLuc inh: 3%; Peg3 imprint: -5%; p53ts 32C kill: 12%

What do the screens show for `C=CCNc1nc(-c2ccc(O)c(C(N)=O)c2)cs1`?
FLuc inh: -1%[25.5 µM]

What do the screens show for `O=C(COc1ccccc1)Nc1ccc(-c2nnc(-c3ccco3)o2)cc1`?
FLuc inh: 0%[25.5 µM]

Results for Oc1ccccc1-c1nc(-c2cccs2)c(-c2cccs2)[nH]1 ?
p53ts 39C kill: 25µM*; Peg3 imprint: -12%[10.9 µM]; p53ts 32C kill: inconclusive

How did NCCCCNS(=O)(=O)c1cccc2c(Cl)cccc12 do in these assays?
p53ts 39C kill: 16µM*; Tau filament bind: -4%; FLuc inh: -4%; Peg3 imprint: -24%; p53ts 32C kill: 13%

Results for CCN(CC)S(=O)(=O)c1ccc(C(=O)Nc2nc3c(Cl)cc(Cl)cc3s2)cc1 ?
p53ts 39C kill: -7%; Peg3 imprint: -11%[10.9 µM]; p53ts 32C kill: 13%

How did Cc1cccc(C)c1NC(=O)CN1C(=O)c2ccccc2Sc2ncccc21 do in these assays?
p53ts 39C kill: -4%; Peg3 imprint: -14%[10.9 µM]; p53ts 32C kill: 5%

How did CC(C)(C)C(=O)c1sc(Nc2ccccc2)nc1N do in these assays?
p53ts 39C kill: inconclusive; Tau filament bind: -18%; FLuc inh: 13µM*; Peg3 imprint: 4%; p53ts 32C kill: -25%

Results for CCOC(=O)c1c(NC(=O)c2ccn(CC)n2)sc2c1CCCC2 ?
p53ts 39C kill: -18%; Tau filament bind: 41%; FLuc inh: 0%; Peg3 imprint: -11%; p53ts 32C kill: 3%

How did Cc1nn2cc(-c3ccccc3)nc2s1 do in these assays?
p53ts 39C kill: 10µM*; Tau filament bind: 4%; FLuc inh: 10µM*; Peg3 imprint: -86%; p53ts 32C kill: 10µM*

Results for CCN(CC)CCCNC(=O)c1ccc2c(c1)NC(=O)C(CS(=O)(=O)Cc1cccc(Br)c1)N2 (configuration not stated) ?
p53ts 39C kill: -24%; Peg3 imprint: -11%[10.9 µM]; p53ts 32C kill: -8%

How did Cc1cccc(NC(=O)c2cccc(N3CCCS3(=O)=O)c2)c1 do in these assays?
p53ts 39C kill: -16%; Peg3 imprint: -19%[10.9 µM]; p53ts 32C kill: -19%

Results for CC1=CC(C)(C)Nc2ccccc21 ?
p53ts 39C kill: -6%; Tau filament bind: 16µM*!; Peg3 imprint: -7%; p53ts 32C kill: 1%[1.84 µM]

What do the screens show for `O=C(Nc1ccc(-c2cn3ccsc3n2)cc1)C1CC1`?
p53ts 39C kill: 5µM*; Tau filament bind: -8%; FLuc inh: 6.3µM*; Peg3 imprint: -38%; p53ts 32C kill: 6.3µM*

Source: PubChem
